These results are taken from ChEMBL document CHEMBL3988442, “University of Dundee, Small-Polar-MMV Screening Library” (2021).

For some assays here: Measured potencies and affinities stand elsewhere.

Design in all cases: scale not given: direction of the effect not stated beside the values
Test [1] has as its target Protein translocase subunit SecA (Escherichia coli (strain K12)) (UniProt P10408). In words: Assay to Identify E. coli SecA ATPase Inhibitors. The class given is functional. The note with it: 30 µM.
In test [2] the target is T1, Ubiquitin-activating enzyme e1, putative (Leishmania donovani (strain BPK282A1)) (UniProt E9BSI1).
T1 sequence (whole entry): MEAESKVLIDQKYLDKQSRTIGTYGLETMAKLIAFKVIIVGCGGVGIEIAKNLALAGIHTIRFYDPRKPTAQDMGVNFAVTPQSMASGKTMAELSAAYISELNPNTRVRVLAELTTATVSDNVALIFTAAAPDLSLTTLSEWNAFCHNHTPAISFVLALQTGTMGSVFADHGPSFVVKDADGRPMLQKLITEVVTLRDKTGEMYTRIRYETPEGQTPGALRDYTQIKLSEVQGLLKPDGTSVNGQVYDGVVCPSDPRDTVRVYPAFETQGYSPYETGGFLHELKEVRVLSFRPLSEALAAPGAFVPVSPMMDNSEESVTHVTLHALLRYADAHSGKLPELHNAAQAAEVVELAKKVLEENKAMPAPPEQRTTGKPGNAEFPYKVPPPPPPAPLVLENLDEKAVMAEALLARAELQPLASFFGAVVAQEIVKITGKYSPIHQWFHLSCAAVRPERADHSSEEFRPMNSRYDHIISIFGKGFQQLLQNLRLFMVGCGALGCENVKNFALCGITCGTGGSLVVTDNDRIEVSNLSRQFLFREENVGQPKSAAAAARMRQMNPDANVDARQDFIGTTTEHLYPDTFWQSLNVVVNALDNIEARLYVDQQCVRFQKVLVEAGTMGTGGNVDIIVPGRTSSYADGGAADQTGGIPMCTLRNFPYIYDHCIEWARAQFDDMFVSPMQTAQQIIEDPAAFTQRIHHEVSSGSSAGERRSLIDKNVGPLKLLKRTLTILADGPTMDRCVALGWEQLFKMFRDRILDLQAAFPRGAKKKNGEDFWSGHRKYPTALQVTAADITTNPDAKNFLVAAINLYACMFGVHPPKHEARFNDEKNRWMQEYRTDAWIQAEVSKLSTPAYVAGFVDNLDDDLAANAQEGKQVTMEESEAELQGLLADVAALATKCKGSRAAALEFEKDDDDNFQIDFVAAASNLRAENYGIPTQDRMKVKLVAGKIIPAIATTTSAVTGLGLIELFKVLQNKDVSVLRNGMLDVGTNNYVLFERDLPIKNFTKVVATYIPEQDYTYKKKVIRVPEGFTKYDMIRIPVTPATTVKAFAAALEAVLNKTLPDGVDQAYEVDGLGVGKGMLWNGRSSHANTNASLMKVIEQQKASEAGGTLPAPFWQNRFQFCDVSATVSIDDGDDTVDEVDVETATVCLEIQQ
In words: Leishmania donovani Ubiquitin Activating Enzyme (LdE1). Type of test: functional. The note with it: 30 µM.

Test [3] deals with AMP-activated protein kinase, AMPK (Homo sapiens) (UniProt P54646+O43741+P54619+Q9UGJ0+Q9Y478+Q13131+Q9UGI9). In words: AMP-dependent Kinase enzyme assay. An in vitro enzyme assay that detects ADP turnover that is directly proportional to AMPK activity. This uses naive AMPK that is activated during the assay with MK-8722. Type of test: functional. Conditions: 30 µM.
Test [4] addresses Sialic acid-binding Ig-like lectin 9 (Homo sapiens) (UniProt Q9Y336). As to the kind of experiment: Hs-Siglec9 ALPHAscreen SOP 20170721. Conditions: 10 µM.
Test [5] deals with Trypanosoma cruzi. As to the kind of experiment: Trypanosoma cruzi phosphomannomutase and mannose-1-phosphate guanylyltransferase assay. Type of test: functional. Conditions: 10 µM.
Test [6] concerns the target T2, Arginase-2, mitochondrial (Homo sapiens) (UniProt P78540).
T2 sequence (whole entry): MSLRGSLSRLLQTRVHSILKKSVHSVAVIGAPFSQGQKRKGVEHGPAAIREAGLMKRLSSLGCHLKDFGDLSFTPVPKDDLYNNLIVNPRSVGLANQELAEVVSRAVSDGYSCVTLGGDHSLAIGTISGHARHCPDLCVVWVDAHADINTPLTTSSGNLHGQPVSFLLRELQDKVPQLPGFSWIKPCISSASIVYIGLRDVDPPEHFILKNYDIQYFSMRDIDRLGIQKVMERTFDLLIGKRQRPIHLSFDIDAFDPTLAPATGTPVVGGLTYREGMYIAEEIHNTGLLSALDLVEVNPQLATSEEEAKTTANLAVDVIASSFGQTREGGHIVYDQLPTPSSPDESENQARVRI
In words: in vitro enzyme assay to detect the production of urea directly proportional to the activity of Arginase II. Further: in the data most compounds retested in dose-response had high values. The class given is functional. Conditions: 33.3 µM.

Test [7] addresses T3, Proteasome subunit beta (Trypanosoma cruzi) (UniProt O96673).
T3 sequence (whole entry): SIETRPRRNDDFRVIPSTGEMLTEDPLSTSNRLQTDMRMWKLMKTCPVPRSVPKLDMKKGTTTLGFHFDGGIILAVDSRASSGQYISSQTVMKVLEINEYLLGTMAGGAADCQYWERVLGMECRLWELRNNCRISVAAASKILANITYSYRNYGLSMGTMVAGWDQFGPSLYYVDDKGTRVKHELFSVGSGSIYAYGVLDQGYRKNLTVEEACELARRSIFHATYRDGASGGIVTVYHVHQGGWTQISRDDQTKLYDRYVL
In words: Trypanosoma cruzi proteasome chymotrypsin-like activity (TcProtChymo) assay. Further: in the data most compounds retested in dose-response had high values. The class given is functional. The note with it: 9.37 µM.

For test [8], the species on record is Homo sapiens. In words: To identify inhibition of the IFN signalling (Jak-Stat) pathway via expression of an eGFP reporter gene under the control of an IFN-stimulated response element (ISRE) containing MxA promoter. The note with it: 30 µM. Type of test: functional.
Test [9] deals with T4, Tyrosyl-tRNA synthetase, putative (Trypanosoma cruzi (strain CL Brener)) (UniProt Q4DSP6).
T4 sequence (whole entry): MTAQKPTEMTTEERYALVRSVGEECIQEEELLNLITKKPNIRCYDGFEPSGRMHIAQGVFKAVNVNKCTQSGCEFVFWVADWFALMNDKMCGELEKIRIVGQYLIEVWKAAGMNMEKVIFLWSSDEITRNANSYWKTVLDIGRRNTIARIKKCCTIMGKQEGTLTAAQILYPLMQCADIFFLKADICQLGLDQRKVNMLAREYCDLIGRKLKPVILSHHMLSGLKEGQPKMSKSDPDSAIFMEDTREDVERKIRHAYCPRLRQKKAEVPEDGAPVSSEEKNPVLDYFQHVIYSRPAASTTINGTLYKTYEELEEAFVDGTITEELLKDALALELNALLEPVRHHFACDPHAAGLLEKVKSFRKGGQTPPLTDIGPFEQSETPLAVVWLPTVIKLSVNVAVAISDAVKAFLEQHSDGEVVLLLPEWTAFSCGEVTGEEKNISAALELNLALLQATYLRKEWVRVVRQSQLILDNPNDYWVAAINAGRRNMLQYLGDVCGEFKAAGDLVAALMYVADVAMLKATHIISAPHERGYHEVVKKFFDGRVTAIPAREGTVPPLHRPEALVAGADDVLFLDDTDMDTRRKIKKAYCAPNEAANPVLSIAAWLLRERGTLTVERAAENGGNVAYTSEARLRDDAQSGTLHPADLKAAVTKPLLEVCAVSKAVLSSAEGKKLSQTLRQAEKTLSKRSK
As to the kind of experiment: Trypanosoma cruzi tyrosyl tRNA synthetase (TcYRS) _High Tyrosine SOP. Further: in the data most compounds retested in dose-response had high values. Type of test: functional. The note with it: 30 µM.

For test [10], the target named is T4, Tyrosyl-tRNA synthetase, putative (Trypanosoma cruzi (strain CL Brener)). In words: Trypanosoma cruzi tyrosyl tRNA synthetase (TcYRS) SOP. Type of test: functional. The note with it: 30 µM.
The target of test [11] is Chromo domain-containing protein 1 (Saccharomyces cerevisiae (strain ATCC 204508 / S288c) (Baker's yeast)) (UniProt P32657). As to the kind of experiment: ScCHD-1 Enzyme Inhibition Assay. Further: in the data most compounds retested in dose-response had high values. Type of test: functional. The note with it: 30 µM.
Chromo domain-containing protein 1 (Saccharomyces cerevisiae (strain ATCC 204508 / S288c) (Baker's yeast)), sequence (P32657 whole entry, the tested form may be a part): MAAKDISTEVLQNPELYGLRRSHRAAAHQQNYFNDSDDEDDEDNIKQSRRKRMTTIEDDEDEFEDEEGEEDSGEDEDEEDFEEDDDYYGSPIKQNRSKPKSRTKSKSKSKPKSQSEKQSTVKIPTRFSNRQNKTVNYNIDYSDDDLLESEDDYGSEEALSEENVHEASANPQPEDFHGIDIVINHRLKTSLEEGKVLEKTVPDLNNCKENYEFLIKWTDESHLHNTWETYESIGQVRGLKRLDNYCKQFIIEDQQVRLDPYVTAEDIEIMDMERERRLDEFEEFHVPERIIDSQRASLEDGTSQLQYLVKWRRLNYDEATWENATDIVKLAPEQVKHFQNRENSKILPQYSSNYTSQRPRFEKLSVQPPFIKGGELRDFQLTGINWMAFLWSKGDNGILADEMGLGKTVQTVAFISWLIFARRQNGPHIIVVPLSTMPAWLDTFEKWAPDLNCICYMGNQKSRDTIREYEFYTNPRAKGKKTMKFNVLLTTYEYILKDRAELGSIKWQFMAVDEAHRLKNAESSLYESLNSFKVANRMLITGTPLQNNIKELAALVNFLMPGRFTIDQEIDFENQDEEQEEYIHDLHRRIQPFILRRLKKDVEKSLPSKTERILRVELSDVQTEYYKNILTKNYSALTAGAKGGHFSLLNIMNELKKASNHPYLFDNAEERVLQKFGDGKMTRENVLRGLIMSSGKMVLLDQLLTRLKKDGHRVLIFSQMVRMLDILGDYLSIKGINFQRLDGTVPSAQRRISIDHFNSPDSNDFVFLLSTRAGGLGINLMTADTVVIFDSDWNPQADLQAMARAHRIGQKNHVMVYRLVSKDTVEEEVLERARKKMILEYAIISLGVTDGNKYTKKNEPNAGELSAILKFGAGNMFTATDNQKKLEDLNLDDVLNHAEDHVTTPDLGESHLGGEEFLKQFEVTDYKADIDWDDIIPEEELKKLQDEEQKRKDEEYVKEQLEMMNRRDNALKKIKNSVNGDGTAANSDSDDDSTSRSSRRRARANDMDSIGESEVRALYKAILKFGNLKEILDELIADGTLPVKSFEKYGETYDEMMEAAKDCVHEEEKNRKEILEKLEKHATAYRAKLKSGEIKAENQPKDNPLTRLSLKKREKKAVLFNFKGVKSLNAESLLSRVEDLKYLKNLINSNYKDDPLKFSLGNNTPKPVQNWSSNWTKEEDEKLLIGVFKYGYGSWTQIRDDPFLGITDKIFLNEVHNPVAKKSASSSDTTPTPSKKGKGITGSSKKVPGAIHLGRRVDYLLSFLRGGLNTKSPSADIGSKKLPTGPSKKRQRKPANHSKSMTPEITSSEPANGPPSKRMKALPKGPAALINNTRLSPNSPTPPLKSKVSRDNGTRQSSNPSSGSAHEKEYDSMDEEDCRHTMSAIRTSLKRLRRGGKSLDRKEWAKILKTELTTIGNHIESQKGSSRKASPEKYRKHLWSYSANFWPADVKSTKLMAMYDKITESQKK

Sialic acid-binding Ig-like lectin 9 (Homo sapiens), sequence (Q9Y336 whole entry): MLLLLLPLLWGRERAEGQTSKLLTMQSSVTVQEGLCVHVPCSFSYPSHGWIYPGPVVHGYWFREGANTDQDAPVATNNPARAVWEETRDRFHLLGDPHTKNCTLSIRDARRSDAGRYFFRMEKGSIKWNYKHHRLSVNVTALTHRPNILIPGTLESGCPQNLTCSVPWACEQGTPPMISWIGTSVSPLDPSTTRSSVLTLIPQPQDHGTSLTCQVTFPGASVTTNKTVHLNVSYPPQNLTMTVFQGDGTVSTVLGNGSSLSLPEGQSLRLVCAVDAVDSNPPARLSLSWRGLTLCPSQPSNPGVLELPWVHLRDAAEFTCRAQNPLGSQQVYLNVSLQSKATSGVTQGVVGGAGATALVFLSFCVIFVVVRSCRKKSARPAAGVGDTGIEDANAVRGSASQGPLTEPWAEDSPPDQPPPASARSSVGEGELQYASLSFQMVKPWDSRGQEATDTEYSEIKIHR
Protein translocase subunit SecA (Escherichia coli (strain K12)), sequence (P10408 whole entry): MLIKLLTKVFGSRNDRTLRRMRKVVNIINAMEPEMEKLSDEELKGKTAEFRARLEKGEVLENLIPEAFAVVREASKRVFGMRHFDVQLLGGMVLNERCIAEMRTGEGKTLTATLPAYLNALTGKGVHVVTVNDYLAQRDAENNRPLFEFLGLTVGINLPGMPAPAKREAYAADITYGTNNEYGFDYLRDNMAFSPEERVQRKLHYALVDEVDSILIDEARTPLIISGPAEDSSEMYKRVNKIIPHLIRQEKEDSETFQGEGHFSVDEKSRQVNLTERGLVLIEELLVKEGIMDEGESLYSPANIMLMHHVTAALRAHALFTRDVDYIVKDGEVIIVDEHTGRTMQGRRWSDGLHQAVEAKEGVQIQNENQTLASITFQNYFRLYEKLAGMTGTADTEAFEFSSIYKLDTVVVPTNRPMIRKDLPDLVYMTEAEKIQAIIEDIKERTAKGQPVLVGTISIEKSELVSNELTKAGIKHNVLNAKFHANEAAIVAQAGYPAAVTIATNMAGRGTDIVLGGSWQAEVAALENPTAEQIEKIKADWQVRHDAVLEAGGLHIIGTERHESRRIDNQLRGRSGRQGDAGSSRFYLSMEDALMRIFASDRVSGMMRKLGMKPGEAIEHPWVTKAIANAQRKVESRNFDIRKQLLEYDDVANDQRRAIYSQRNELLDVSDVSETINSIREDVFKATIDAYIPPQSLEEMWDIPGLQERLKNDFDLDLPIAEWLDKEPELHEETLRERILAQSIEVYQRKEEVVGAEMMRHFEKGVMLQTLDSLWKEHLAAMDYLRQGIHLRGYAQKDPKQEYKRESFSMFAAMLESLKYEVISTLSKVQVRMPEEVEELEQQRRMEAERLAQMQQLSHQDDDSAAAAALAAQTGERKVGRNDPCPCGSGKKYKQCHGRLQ

As to `O=C(NCCc1ccn(-c2ccccc2)n1)N1CCC1`, the Percent Effect in [1] was -2.79%; in test [2], 15.6%; in test [3] it was -0.615%; in [4] it was -16.6%; in [5] it was 1.67%; in [6], -2.32%. In addition, the Percent Effect in test [7] was 25.5%; in test [8], 4.57%; in test [9], 5.71%; in [10], 25.9%; in test [11], -20.8%.
Turning to `CCOCC1CN(C(=O)c2cscn2)Cc2nnn(CC3CC3)c21` (stereo not given), the Percent Effect in test [1] was -0.829%; in test [2], 10.8%; in [3], 1.84%; in [4] it was -5.91%; in [5], 0.88%; in test [6] it was 4.14%. Moreover, the Percent Effect in [7] was 18.4%; in test [8] it was -1.13%; in test [9] it was 2.16%; in test [10], 7.69%; in [11], -1.63%.
With `O=C(NCCc1ccc(Cl)s1)NCc1nnc2n1CCC2`, the Percent Effect is -5.75% in test [1]; 18.4% in test [2]; -1.91% in test [3]; -9.75% in test [4]; -6.07% in [5]; -3.96% in test [6]. In addition, the Percent Effect in [7] is 15.5%; in [8], 4.94%; in test [9], 4.43%; in test [10], 11.1%; in [11], -7.66%.
Turning to `COc1cc(CNCc2c(C)nn(C)c2N(C)C)ccc1C`, the Percent Effect in [1] is -4.67%; in test [2] it was -5.41%; in [3], -13.7%; in test [4], 2.96%; in test [5] it was 1.98%; in test [6] it was -6.41%. Besides, the Percent Effect is 3.06% in test [7]; -2.21% in test [8]; 5.42% in test [9]; 1.24% in test [10]; 0.104% in test [11].
Take `COc1cc(C(=O)NS(=O)(=O)c2cccc(C#N)c2)cc(Cl)c1OC`: the Percent Effect in test [1] was -2.08%; in [2], -5.41%; in test [3], 2.84%; in test [4], 4.53%; in test [5], 3.44%; in [6] it was 3.51%. Also, the Percent Effect was 1.79% in test [7]; -7.05% in test [8]; -6.93% in test [9]; -1.22% in [10]; 6.51% in test [11].
With `Cc1cc(C)n(CC2CN(CC(=O)Nc3nncs3)CCO2)n1` (stereo not given), the Percent Effect in test [1] was -3.97%; in [2], 15.6%; in [3], 1.37%; in test [4] it was 0.371%; in test [5], -6.37%; in test [6], 3.2%. The Percent Effect was -4.05% in test [7]; 26.9% in test [8]; 6.8% in [9]; 12.2% in test [10]; -2.27% in test [11].
On to `CCN(Cc1ccc2c(c1)OCCO2)S(=O)(=O)N(C)C(C)C`, for which the Percent Effect is -5.7% in [1]; 7.79% in [2]; 3.89% in test [3]; 16% in test [4]; 5.99% in test [5]; 0.356% in [6]. For the same molecule, the Percent Effect in test [7] is 3.38%; in [8], 9.12%; in test [9], 0%; in test [10], 14.6%; in test [11], -6.79%.
Turning to `COCC1CC2(CCN(Cc3cnn(C)c3)CC2)CN1c1ncccn1` (stereo not given), the Percent Effect is -2.97% in [1]; 13% in test [2]; 0.218% in [3]; 12.7% in [4]; 7.38% in test [5]; -5.52% in [6]. In addition, the Percent Effect is 11.7% in test [7]; -19% in test [8]; 7.53% in test [9]; 18.5% in [10]; -2.6% in test [11].
Turning to `Cn1cnc(-c2cc(C(=O)N3CCOCC3)c3ccccn23)c1`, the Percent Effect was -2.02% in test [1]; 10.8% in test [2]; 17.9% in test [3]; -4.69% in [4]; -3.42% in [5]; 17.5% in [6]. The Percent Effect in [7] is 26.6%; in test [8], -15.6%; in [9] it was 3.24%; in test [10], 10.3%; in test [11], -3.5%.
Consider `COc1ncccc1CNc1cc(N2CCCC2CO)ncn1` (stereo not given), for which the Percent Effect is -1.73% in [1]; 2.6% in [2]; -6.5% in test [3]; 5.75% in [4]; 3.75% in [5]; -8.54% in [6]. In addition, the Percent Effect in [7] was 13.3%; in test [8], 20.9%; in test [9], 3.88%; in test [10], 12.2%; in [11] it was -10.4%.
